# Article PMC11006913
# Residue numbers refer to the chain shown, from its start.
# Columns and labels:
# Experiment in all cases: PBM; 200 nM protein, PBS
# Conditions in all cases: dsDNA, one strand shown
# [1] = target: PROP1 (Homo sapiens, UniProt O75360 56-141)
# [2] = target: PROP1 (Homo sapiens, UniProt O75360 56-141, R99H)
# [3] = target: PROP1 (Homo sapiens, UniProt O75360 56-141, F88S)
# [4] = target: T1, NKX2-6 (Homo sapiens, UniProt A6NCS4 118-204, R150C)
# T1 sequence: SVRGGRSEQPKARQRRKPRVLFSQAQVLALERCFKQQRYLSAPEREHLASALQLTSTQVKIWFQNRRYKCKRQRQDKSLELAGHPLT
# [5] = target: NKX3-2 (Homo sapiens, UniProt P78367 192-278, P234S)
# NKX3-2 (Homo sapiens, UniProt P78367 192-278, P234S), sequence (P78367 192-278 P234S): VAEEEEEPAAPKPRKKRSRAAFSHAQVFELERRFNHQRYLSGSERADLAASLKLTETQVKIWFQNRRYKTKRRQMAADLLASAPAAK
# [6] = target: NKX3-2 (Homo sapiens, UniProt P78367 192-278)
# NKX3-2 (Homo sapiens, UniProt P78367 192-278), sequence (P78367 192-278): as the sequence (P78367 192-278 P234S) above, with S43P counted along it
# [7] = target: ALX1 (Homo sapiens, UniProt Q15699 118-204)
# ALX1, sequence (Q15699 118-204): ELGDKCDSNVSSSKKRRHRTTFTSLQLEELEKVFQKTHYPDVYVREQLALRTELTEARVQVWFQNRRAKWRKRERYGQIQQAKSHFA
# [8] = target: T2, PAX4 (Homo sapiens, UniProt O43316 9-242, F177V)
# T2 sequence: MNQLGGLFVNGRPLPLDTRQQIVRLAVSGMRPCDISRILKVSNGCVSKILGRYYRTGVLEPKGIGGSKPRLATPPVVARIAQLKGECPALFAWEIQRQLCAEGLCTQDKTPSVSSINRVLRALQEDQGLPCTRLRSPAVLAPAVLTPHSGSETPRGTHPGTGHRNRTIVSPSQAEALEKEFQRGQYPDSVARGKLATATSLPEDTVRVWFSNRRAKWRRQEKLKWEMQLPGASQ
# [9] = target: T3, PAX4 (Homo sapiens, UniProt O43316 9-242, F177Y)
# T3 sequence: T2 sequence with V169Y
# [10] = target: HOXA4 (Homo sapiens, UniProt Q00056 201-287, W262F)
# HOXA4, sequence (Q00056 201-287 W262F): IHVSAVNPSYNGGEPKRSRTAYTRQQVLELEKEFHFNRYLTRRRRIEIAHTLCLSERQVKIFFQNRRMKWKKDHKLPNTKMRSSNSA
# [11] = target: HOXA7 (Homo sapiens, UniProt P31268 116-202)
# HOXA7 (Homo sapiens, UniProt P31268 116-202), sequence (P31268 116-202): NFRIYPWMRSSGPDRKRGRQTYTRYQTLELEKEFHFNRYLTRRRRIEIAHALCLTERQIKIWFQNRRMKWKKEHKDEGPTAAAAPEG
# [12] = target: HOXA7 (Homo sapiens, UniProt P31268 116-202, W177C)
# HOXA7 (Homo sapiens, UniProt P31268 116-202, W177C), sequence (P31268 116-202 W177C): as the sequence (P31268 116-202) above, with W62C counted along it
# [13] = target: HOXC9 (Homo sapiens, UniProt P31274 178-260, K195R)
# HOXC9 (Homo sapiens, UniProt P31274 178-260, K195R), sequence (P31274 178-260 K195R): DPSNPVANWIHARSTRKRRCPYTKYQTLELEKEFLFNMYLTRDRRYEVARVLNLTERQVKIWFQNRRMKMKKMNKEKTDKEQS
# [14] = target: HOXC9 (Homo sapiens, UniProt P31274 178-260)
# HOXC9 (Homo sapiens, UniProt P31274 178-260), sequence (P31274 178-260): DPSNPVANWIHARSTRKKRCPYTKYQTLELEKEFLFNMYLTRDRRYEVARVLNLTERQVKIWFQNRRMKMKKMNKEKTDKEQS
# [15] = target: HOXC9 (Homo sapiens, UniProt P31274 178-260, R193K)
# HOXC9 (Homo sapiens, UniProt P31274 178-260, R193K), sequence (P31274 178-260 R193K): as the sequence (P31274 178-260) above, with R16K counted along it
# [16] = target: HOXC9 (Homo sapiens, UniProt P31274 178-260, R222W)
# HOXC9 (Homo sapiens, UniProt P31274 178-260, R222W), sequence (P31274 178-260 R222W): as the sequence (P31274 178-260) above, with R45W counted along it
# [17] = target: HOXB6 (Homo sapiens, UniProt P17509 132-218, K202E)
# HOXB6 (Homo sapiens, UniProt P17509 132-218, K202E), sequence (P17509 132-218 K202E): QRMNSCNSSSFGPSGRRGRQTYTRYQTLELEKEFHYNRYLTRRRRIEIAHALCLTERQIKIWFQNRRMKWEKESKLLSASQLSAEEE
# [18] = target: HOXB6 (Homo sapiens, UniProt P17509 132-218)
# HOXB6 (Homo sapiens, UniProt P17509 132-218), sequence (P17509 132-218): as the sequence (P17509 132-218 K202E) above, with E71K counted along it
# [19] = target: T4, NKX2-6 (Homo sapiens, UniProt A6NCS4 118-204)
# T4 sequence: T1 sequence with C33R
# [20] = target: T5, NKX2-6 (Homo sapiens, UniProt A6NCS4 118-204, F151L)
# T5 sequence: T1 sequence with C33R, F34L
# PROP1 (Homo sapiens, UniProt O75360 56-141, R99H), sequence (O75360 56-141 R99H): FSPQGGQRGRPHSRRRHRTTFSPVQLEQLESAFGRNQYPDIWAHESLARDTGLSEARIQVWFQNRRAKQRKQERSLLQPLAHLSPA
# PROP1 (Homo sapiens, UniProt O75360 56-141, F88S), sequence (O75360 56-141 F88S): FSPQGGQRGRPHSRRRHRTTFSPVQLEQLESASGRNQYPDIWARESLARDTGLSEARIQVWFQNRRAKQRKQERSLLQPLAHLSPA
# PROP1 (Homo sapiens, UniProt O75360 56-141), sequence (O75360 56-141): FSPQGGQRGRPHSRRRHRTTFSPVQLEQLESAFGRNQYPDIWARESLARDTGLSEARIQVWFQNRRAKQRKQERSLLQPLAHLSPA
sequence,measurement,setting,value
CCGCAGCC,binding signal,[1],"6.67 upbm affinity estimate (log intensity, higher = more binding, comparable within an allelic series)"
same,binding signal,[2],"6.75 upbm affinity estimate (log intensity, higher = more binding, comparable within an allelic series)"
same,binding signal,[3],"6.52 upbm affinity estimate (log intensity, higher = more binding, comparable within an allelic series)"
GCGCGGCA,binding signal,[4],"9.57 upbm affinity estimate (log intensity, higher = more binding, comparable within an allelic series)"
CGCTACCG,binding signal,[4],"9.4 upbm affinity estimate (log intensity, higher = more binding, comparable within an allelic series)"
CTGCCGGC,binding signal,[5],"10.4 upbm affinity estimate (log intensity, higher = more binding, comparable within an allelic series)"
same,binding signal,[6],"10.3 upbm affinity estimate (log intensity, higher = more binding, comparable within an allelic series)"
CTCGACCA,binding signal,[7],"6.22 upbm affinity estimate (log intensity, higher = more binding, comparable within an allelic series)"
CCTAGCCG,binding signal,[7],"6.41 upbm affinity estimate (log intensity, higher = more binding, comparable within an allelic series)"
GGGGGCAA,binding signal,[8],"9.04 upbm affinity estimate (log intensity, higher = more binding, comparable within an allelic series)"
same,binding signal,[9],"9.1 upbm affinity estimate (log intensity, higher = more binding, comparable within an allelic series)"
CGGCTTCC,binding signal,[10],"9.63 upbm affinity estimate (log intensity, higher = more binding, comparable within an allelic series)"
AGCGCAGG,binding signal,[11],"8.41 upbm affinity estimate (log intensity, higher = more binding, comparable within an allelic series)"
same,binding signal,[12],"8.31 upbm affinity estimate (log intensity, higher = more binding, comparable within an allelic series)"
CCCAGCCG,binding signal,[13],"9.41 upbm affinity estimate (log intensity, higher = more binding, comparable within an allelic series)"
same,binding signal,[11],"8.28 upbm affinity estimate (log intensity, higher = more binding, comparable within an allelic series)"
same,binding signal,[14],"9.56 upbm affinity estimate (log intensity, higher = more binding, comparable within an allelic series)"
same,binding signal,[15],"9.38 upbm affinity estimate (log intensity, higher = more binding, comparable within an allelic series)"
same,binding signal,[16],"9.62 upbm affinity estimate (log intensity, higher = more binding, comparable within an allelic series)"
same,binding signal,[12],"8.32 upbm affinity estimate (log intensity, higher = more binding, comparable within an allelic series)"
same,binding signal,[10],"9.72 upbm affinity estimate (log intensity, higher = more binding, comparable within an allelic series)"
CCGGGCGC,binding signal,[13],"9.34 upbm affinity estimate (log intensity, higher = more binding, comparable within an allelic series)"
same,binding signal,[14],"9.51 upbm affinity estimate (log intensity, higher = more binding, comparable within an allelic series)"
same,binding signal,[15],"9.31 upbm affinity estimate (log intensity, higher = more binding, comparable within an allelic series)"
same,binding signal,[16],"9.66 upbm affinity estimate (log intensity, higher = more binding, comparable within an allelic series)"
same,binding signal,[10],"9.82 upbm affinity estimate (log intensity, higher = more binding, comparable within an allelic series)"
AGCGCCCG,binding signal,[17],"8.99 upbm affinity estimate (log intensity, higher = more binding, comparable within an allelic series)"
same,binding signal,[18],"8.92 upbm affinity estimate (log intensity, higher = more binding, comparable within an allelic series)"
CGCTCCGC,binding signal,[17],"9.03 upbm affinity estimate (log intensity, higher = more binding, comparable within an allelic series)"
same,binding signal,[18],"9.09 upbm affinity estimate (log intensity, higher = more binding, comparable within an allelic series)"
CTCGGGCC,binding signal,[17],"8.97 upbm affinity estimate (log intensity, higher = more binding, comparable within an allelic series)"
same,binding signal,[18],"8.82 upbm affinity estimate (log intensity, higher = more binding, comparable within an allelic series)"
CCCCGGGG,binding signal,[19],"9.57 upbm affinity estimate (log intensity, higher = more binding, comparable within an allelic series)"
same,binding signal,[20],"9.2 upbm affinity estimate (log intensity, higher = more binding, comparable within an allelic series)"
CGGCCTGC,binding signal,[11],"8.37 upbm affinity estimate (log intensity, higher = more binding, comparable within an allelic series)"
same,binding signal,[12],"8.26 upbm affinity estimate (log intensity, higher = more binding, comparable within an allelic series)"
GGGGGGAC,binding signal,[13],"9.27 upbm affinity estimate (log intensity, higher = more binding, comparable within an allelic series)"
same,binding signal,[14],"9.04 upbm affinity estimate (log intensity, higher = more binding, comparable within an allelic series)"
same,binding signal,[15],"9.37 upbm affinity estimate (log intensity, higher = more binding, comparable within an allelic series)"
same,binding signal,[1],"6.32 upbm affinity estimate (log intensity, higher = more binding, comparable within an allelic series)"
same,binding signal,[2],"6.19 upbm affinity estimate (log intensity, higher = more binding, comparable within an allelic series)"
same,binding signal,[16],"9.31 upbm affinity estimate (log intensity, higher = more binding, comparable within an allelic series)"
same,binding signal,[3],"5.57 upbm affinity estimate (log intensity, higher = more binding, comparable within an allelic series)"
CGCTGCGC,binding signal,[19],"9.4 upbm affinity estimate (log intensity, higher = more binding, comparable within an allelic series)"
same,binding signal,[20],"9.26 upbm affinity estimate (log intensity, higher = more binding, comparable within an allelic series)"
GGGGGCCA,binding signal,[10],"9.79 upbm affinity estimate (log intensity, higher = more binding, comparable within an allelic series)"
AACGCGGC,binding signal,[17],"9.12 upbm affinity estimate (log intensity, higher = more binding, comparable within an allelic series)"
same,binding signal,[18],"9.14 upbm affinity estimate (log intensity, higher = more binding, comparable within an allelic series)"
CGGCCACC,binding signal,[11],"8.41 upbm affinity estimate (log intensity, higher = more binding, comparable within an allelic series)"
same,binding signal,[12],"8.25 upbm affinity estimate (log intensity, higher = more binding, comparable within an allelic series)"
CCCCAGCG,binding signal,[5],"10.5 upbm affinity estimate (log intensity, higher = more binding, comparable within an allelic series)"
same,binding signal,[6],"10.6 upbm affinity estimate (log intensity, higher = more binding, comparable within an allelic series)"
CCCTAGGG,binding signal,[5],"10.6 upbm affinity estimate (log intensity, higher = more binding, comparable within an allelic series)"
same,binding signal,[6],"10.5 upbm affinity estimate (log intensity, higher = more binding, comparable within an allelic series)"
CCCGGGAC,binding signal,[4],"9.29 upbm affinity estimate (log intensity, higher = more binding, comparable within an allelic series)"
ACGCCGGG,binding signal,[10],"9.88 upbm affinity estimate (log intensity, higher = more binding, comparable within an allelic series)"
CTCCGCCC,binding signal,[8],"9.16 upbm affinity estimate (log intensity, higher = more binding, comparable within an allelic series)"
same,binding signal,[9],"9.22 upbm affinity estimate (log intensity, higher = more binding, comparable within an allelic series)"
CGGGCCGC,binding signal,[7],"6.51 upbm affinity estimate (log intensity, higher = more binding, comparable within an allelic series)"
CTGCGGAC,binding signal,[17],"8.87 upbm affinity estimate (log intensity, higher = more binding, comparable within an allelic series)"
same,binding signal,[18],"8.8 upbm affinity estimate (log intensity, higher = more binding, comparable within an allelic series)"
AGCCGGCT,binding signal,[7],"6.76 upbm affinity estimate (log intensity, higher = more binding, comparable within an allelic series)"
CAGCGCCG,binding signal,[4],"9.39 upbm affinity estimate (log intensity, higher = more binding, comparable within an allelic series)"
same,binding signal,[8],"9.19 upbm affinity estimate (log intensity, higher = more binding, comparable within an allelic series)"
same,binding signal,[9],"9.21 upbm affinity estimate (log intensity, higher = more binding, comparable within an allelic series)"
CCAGACGG,binding signal,[13],"9.56 upbm affinity estimate (log intensity, higher = more binding, comparable within an allelic series)"
same,binding signal,[14],"9.6 upbm affinity estimate (log intensity, higher = more binding, comparable within an allelic series)"
same,binding signal,[15],"9.51 upbm affinity estimate (log intensity, higher = more binding, comparable within an allelic series)"
same,binding signal,[16],"9.67 upbm affinity estimate (log intensity, higher = more binding, comparable within an allelic series)"
GCACGCCC,binding signal,[11],"8.55 upbm affinity estimate (log intensity, higher = more binding, comparable within an allelic series)"
same,binding signal,[12],"8.44 upbm affinity estimate (log intensity, higher = more binding, comparable within an allelic series)"
CAGGCCCG,binding signal,[7],"6.21 upbm affinity estimate (log intensity, higher = more binding, comparable within an allelic series)"
GTCCGGAC,binding signal,[13],"9.77 upbm affinity estimate (log intensity, higher = more binding, comparable within an allelic series)"
same,binding signal,[14],"9.72 upbm affinity estimate (log intensity, higher = more binding, comparable within an allelic series)"
same,binding signal,[15],"9.8 upbm affinity estimate (log intensity, higher = more binding, comparable within an allelic series)"
same,binding signal,[1],"6.74 upbm affinity estimate (log intensity, higher = more binding, comparable within an allelic series)"
same,binding signal,[2],"6.64 upbm affinity estimate (log intensity, higher = more binding, comparable within an allelic series)"
same,binding signal,[16],"9.89 upbm affinity estimate (log intensity, higher = more binding, comparable within an allelic series)"
same,binding signal,[3],"6.7 upbm affinity estimate (log intensity, higher = more binding, comparable within an allelic series)"
CGCAGCGC,binding signal,[1],"6.83 upbm affinity estimate (log intensity, higher = more binding, comparable within an allelic series)"
same,binding signal,[2],"6.82 upbm affinity estimate (log intensity, higher = more binding, comparable within an allelic series)"
same,binding signal,[3],"6.74 upbm affinity estimate (log intensity, higher = more binding, comparable within an allelic series)"
AGCTCCGC,binding signal,[19],"9.07 upbm affinity estimate (log intensity, higher = more binding, comparable within an allelic series)"
same,binding signal,[20],"9.27 upbm affinity estimate (log intensity, higher = more binding, comparable within an allelic series)"
CCGCCAGC,binding signal,[19],"8.92 upbm affinity estimate (log intensity, higher = more binding, comparable within an allelic series)"
same,binding signal,[20],"9.24 upbm affinity estimate (log intensity, higher = more binding, comparable within an allelic series)"
